Screening data deposited in PubChem BioAssay by several laboratories.
Gli-Sufu block: Gli-Sufu pathway antagonism; Sufu-KO-LIGHT fibroblasts, Gli luciferase reporter luminescence; inhibition, % at 5 µM; 340,000 compounds, 0.74% hits; AID 588413;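 active = inhibition above about 55%, limit read from the data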;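 note: 0% = DMSO-treated cells and 100% = wells with medium but no cells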
697 NFkB inh: lowers PMA/ionomycin-induced NF-kB signal in 697 B cells; 330,000 compounds, 0.33% hits; 697 B-cell NF-kB luciferase reporter, 16 h; inhibition, % at 4 µM; in the data active = inhibition above about 35%
Beta apoptosis: blocks beta cell apoptosis; INS-1E cytokine-induced death, ATP luminescence, 48 h; percent of positive-control rescue, neutral wells zero; protection from apoptosis, % (no concentration beside the values); 300,000 compounds, 0.8% hits; AID 435005;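 active = Every replicate reaches about 75%, or at least half do and their mean reaches it too, limit read from the data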;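 note: 0% = cytokine-treated negative control wells and 100% = positive control rescue; higher means more ATP so stronger rescue from cytokine killing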
Jurkat NFkB inh: lowers PMA/ionomycin-induced NF-kB signal in Jurkat cells; PMA/ionomycin-induced NF-kB luciferase reporter, luminescence; inhibition, % at 4 µM; 330,000 compounds, 0.53% hits; AID 435003; in the data active = inhibition above about 50%
Mdm2 MdmX PPI: human Mdm2/MdmX binding inhibition. 330,000 compounds, 3% hits. SaOS-2 split-luciferase Mdm2/MdmX complementation, luminescence. O15151+Q00987. inhibition, % at 8 µM;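 active = inhibition of at least 50% at 8 µM in the primary screen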
Target sequence (O15151 whole entry, looked up): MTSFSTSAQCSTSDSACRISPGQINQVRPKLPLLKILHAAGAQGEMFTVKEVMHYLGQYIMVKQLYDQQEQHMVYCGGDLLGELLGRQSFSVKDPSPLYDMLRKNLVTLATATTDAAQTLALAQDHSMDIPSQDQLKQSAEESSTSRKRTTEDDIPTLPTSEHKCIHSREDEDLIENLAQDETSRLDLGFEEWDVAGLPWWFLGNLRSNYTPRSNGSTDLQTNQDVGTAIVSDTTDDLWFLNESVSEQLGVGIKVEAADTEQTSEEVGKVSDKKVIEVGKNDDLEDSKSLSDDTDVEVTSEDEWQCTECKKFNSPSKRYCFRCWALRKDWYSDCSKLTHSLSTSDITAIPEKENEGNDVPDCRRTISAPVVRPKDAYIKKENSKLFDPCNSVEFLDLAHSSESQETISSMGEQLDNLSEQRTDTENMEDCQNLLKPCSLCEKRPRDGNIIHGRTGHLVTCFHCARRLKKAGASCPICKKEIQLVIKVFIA
Target sequence (Q00987 whole entry, looked up): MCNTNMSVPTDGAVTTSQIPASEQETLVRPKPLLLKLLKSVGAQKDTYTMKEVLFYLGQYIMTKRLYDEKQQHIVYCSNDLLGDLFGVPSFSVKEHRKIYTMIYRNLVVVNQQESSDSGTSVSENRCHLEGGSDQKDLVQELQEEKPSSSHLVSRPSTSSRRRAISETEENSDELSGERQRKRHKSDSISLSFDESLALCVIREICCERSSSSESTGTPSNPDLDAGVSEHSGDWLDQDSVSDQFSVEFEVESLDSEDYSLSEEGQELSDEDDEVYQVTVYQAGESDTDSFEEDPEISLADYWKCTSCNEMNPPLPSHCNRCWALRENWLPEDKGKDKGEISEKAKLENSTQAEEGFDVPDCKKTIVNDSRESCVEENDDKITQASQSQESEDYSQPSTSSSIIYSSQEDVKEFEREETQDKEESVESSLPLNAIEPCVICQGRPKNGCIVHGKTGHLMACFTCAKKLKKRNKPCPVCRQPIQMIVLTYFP
Mdm2-MdmX conf: human Mdm2/MdmX binding inhibition, confirmed | shares compounds with Mdm2 MdmX PPI | luminescent assay | inhibition, % at 8 µM | 10,000 compounds, 55% hits; in the data active = inhibition above about 40%
FLuc counter: inhibits full-length luciferase, flagging false Mdm2/MdmX hits | SaOS-2 full-length luciferase counterscreen, luminescence | shares compounds with Mdm2 MdmX PPI | inhibition, % at 8 µM | 6,200 compounds, 77% hits;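 active = mean inhibition at 8 µM reaching about 37%, which flags the compound as non-specific, limit read from the data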;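 note: p53-null SaOS-2 cells with luciferase driven by a doxycycline-inducible promoter; compound on cells about two nights before reading with doxycycline added after day one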
Numbers without * were called inactive; . = not tested or not shown. Rows were chosen to be rich in hits. Some 4% of all compounds tested hit in one or more screens of this group.

SMILES | Gli-Sufu block | 697 NFkB inh | Beta apoptosis | Jurkat NFkB inh | Mdm2 MdmX PPI | Mdm2-MdmX conf | FLuc counter
CC1(c2nnc(-c3ccncc3)o2)CC(c2ccc([N+](=O)[O-])cc2)=NO1 (centres undefined) | 3 | -48 | . | 10 | -16 | . | .
CCOC(=O)C(=O)N1CCN(c2cc3c(cc2[N+](=O)[O-])n(C)c(=O)n3C)CC1 | 5 | 18 | 4 | 9 | -14 | . | .
Cc1cc(NC(=O)CSc2nnc(-c3c[nH]c4ccccc34)n2C)no1 | 1 | -6 | -8 | 8 | -18 | . | .
Cc1c(N=C2N=C(NC(=O)NC(C)(C)C)c3ccccc32)c(=O)n(-c2ccccc2)n1C | 17 | 3 | 8 | -2 | 9 | . | .
COc1ccc(C2CC(c3cccc(Br)c3)=NN2c2ccc(S(N)(=O)=O)cc2)cc1 (centres undefined) | 15 | 16 | . | . | 57* | -21 | .
CCC(=O)Nc1nonc1-c1nc2ccccc2n1Cc1cccc2ccccc12 | 19 | -6 | 15 | 44 | 64* | 70* | 109*
COc1ccc(F)cc1S(=O)(=O)N1CCN(C(=O)c2ccco2)CC1 | -14 | -33 | -7 | -25 | -7 | . | .
Cc1ccc(CNC(=O)/C=C/c2c(Cl)cccc2Cl)cc1 | -7 | 4 | -5 | -8 | 55* | 8 | .
CC1(C)C(=O)N(c2ccccc2)C1c1ccccc1O (centres undefined) | . | 3 | -3 | -8 | 59* | 46* | 75*
COc1ccc(-c2c(-c3cc(OC)cc(OC)c3)n(C)c3ccc(-c4ccc(S(N)(=O)=O)cc4)cc23)cc1 | -6 | 12 | -3 | 12 | 57* | 40 | 80*
c1cncc(CNc2ncnc3ccc(-c4ccc5c(c4)OCO5)cc23)c1 | -30 | -6 | -6 | 10 | -8 | . | .
CCOc1ccc(NC(=O)c2ccc3c(c2)OCCO3)cc1S(=O)(=O)N(CC)CC | -21 | 12 | 1 | -13 | 5 | . | .
Oc1c(C(c2ccccn2)N2CCC(Cc3ccccc3)CC2)cc(Cl)c2cccnc12 (centres undefined) | 21 | -21 | 16 | -4 | 56* | 38 | 33
CCCCCC(=O)Nc1cccc(S(=O)(=O)NC2=NCCC2)c1 | -12 | -15 | -1 | -2 | -13 | . | .
CC(=O)c1ccc(OCc2cc(C(=O)NC(C)CCn3cccn3)no2)cc1 (centres undefined) | -20 | -70 | 8 | -65 | -47 | . | .
COc1cc(CCCN2CCNC[C@H]2Cc2cccc3ccccc23)cc(OC)c1OC | 10 | 4 | -2 | 5 | 16 | . | .
CC(C)(C)n1nnnc1C(c1ccc(F)cc1)N(Cc1ccc(F)cc1)Cc1ccco1 (centres undefined) | 18 | -4 | 77* | 9 | 61* | 34 | .
O=C(C1=C[C@@H](c2ccccc2)C[C@@H](OCc2ccc(CO)cc2)O1)N1CCN(Cc2ccc3c(c2)OCO3)CC1 | 17 | 4 | 6 | 44 | 52* | 48* | 69*
Cn1ccnc1CN1CCCCC1C(=O)Nc1ccc(Oc2cccnc2)cc1 (centres undefined) | 2 | -25 | . | 45 | 51* | 74* | 65*
CCOC(=O)c1ccccc1NC(=O)CSc1ccc(-c2ccccn2)nn1 | 6 | 0 | -4 | -21 | 75* | 77* | 36*
COC(=O)c1cc(=O)n(CCc2ccc(OC)c(OC)c2)c(=Nc2ccc(F)c(Cl)c2)s1 | 18 | 4 | 11 | 31 | 84* | 11 | .
c1csc(C2=Nn3c(nnc3-c3ccncc3)SC2)c1 | 15 | 1 | -24 | 40 | 75* | 80* | 51*
CNC(=O)c1ccc(-c2cc3onc(-c4ccccc4)c3c(=O)n2C)cc1 | -69 | -171 | 3 | -107 | -109 | . | .
Cc1ccnc(NS(=O)(=O)c2ccc(NC(=O)C3C4C=CC(C4)C3C(=O)O)cc2)n1 (centres undefined) | 1 | -4 | -3 | 10 | 9 | . | .
